The source of these data is PubChem BioAssay AID540303 (National Center for Advancing Translational Sciences (NCATS), 2011).

The structures appear in SMILES notation. The campaign covered roughly 330,000 compounds. About 1,000 (0.3%) were called active. About 3% were inconclusive and are not listed. Shown is part of a subset that was picked to be rich in actives. Unmarked numbers belong to inactive results. The call rests on the fitted dose curve; in most records, active means well fitted inhibition curve with a large enough effect; inconclusive means small, poorly fitted or top-dose-only effect; inactive means no such curve, though single readings can be large or run the other way; tested in mouse RAW 264.7 cells.
On the % scale 0 is the no-effect control and ±100 the full control effect; potency means the concentration at half of the fitted maximal effect.

A short description of the assay: qHTS for Inhibitors of Cell Surface uPA Generation. Further: nearly all actives have a fitted effect of over 55% in size. The note with it: cell surface uPA generation assay; series mostly up to 38.3 µM; activity change, negative = inhibition: at the top concentration. In outline: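 ATP-Lite luminescence in RAW 264.7 cells after 24 h of exposure to compound, tested up to 38.3 uM final in 1:5 steps. Raised ATP reflects inhibition of uPA-dependent LF delivery to the cytoplasm.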
On to `COCC(=O)N(C)[C@H]1C[C@H]2c3cc(Oc4ccccc4C)ccc3CCN2C(=O)[C@H]1[C@H](C)O`, for which the “activity change, negative = inhibition” value was -8.04%.
In the case of `CC(NC(=O)c1ccccc1)C(=O)OCC(=O)Nc1cccc(S(=O)(=O)N2CCCC2)c1` (stereo unspecified), the “activity change, negative = inhibition” value is 9.64%.
For `COn1c(-c2ccc(Cl)cc2Cl)nc2ncccc21`, the “activity change, negative = inhibition” value is -0.408%.
Still for that read-out and setting: in the case of `O=C1c2ccccc2C(=O)N1Cc1cc(-c2ccccc2Cl)no1` it was -7.69%.
On to `CC(=O)OC1CCC2C3CCC4=C(CC(F)C(=O)C4)C3CCC12C` (stereo unspecified), for which the “activity change, negative = inhibition” value is -1.93%.
In the case of `O=C(NCCCn1ccnc1)c1cc(-c2ccccc2)on1`, the Potency was 5.62 µM (active).
As for `COc1ccc(C(=O)CC(=O)C(=O)Nc2cc([N+](=O)[O-])ccc2OC)cc1`, the “activity change, negative = inhibition” value is -10.5%.
For `CC/C(=C(/c1ccccc1)c1ccc(OCC[N+](C)(C)C)cc1)c1ccccc1`, the “activity change, negative = inhibition” value was -1.1%.
Same read-out and setting: in the case of `Cc1c(NS(=O)(=O)c2cccc(C(=O)Nc3ccc(SC(F)F)cc3)c2)c(=O)n(-c2ccccc2)n1C` it was -10.2%.
Consider `CC(=O)N1CCc2ccc(N)cc21`, for which the “activity change, negative = inhibition” value was 3.65%.
For `CN(C)CCNC(=O)c1ccc(Cl)c2cc3ccccc3nc12`, the “activity change, negative = inhibition” value is -9.97%.
As to `C[C@@H]1ON(C)[C@H]2C[C@H]3c4cc(N5CCN(C)CC5)ccc4CCN3C(=O)[C@@H]12`, the “activity change, negative = inhibition” value is 10.6%.
As to `CCOC(=O)c1ccccc1OC(=O)Oc1ccccc1C(=O)OCC`, the “activity change, negative = inhibition” value was -9.61%.
On to `COc1cccc(C=CC(=O)C=CC=Cc2ccccc2)c1`, for which the “activity change, negative = inhibition” value was -6.72%.
Take `OCCN1CCN(CCO)C1=S`: the “activity change, negative = inhibition” value was -0.396%.
As to `COc1ccc(C(=O)c2c3ccc([N+](=O)[O-])cc3[n+]([O-])n2CCCN)cc1`, the Potency is 0.794 µM (active).
As for `CN(c1ccc2nc3ccccc3c(=O)n2n1)C1CCCCC1`, the Potency is 0.794 µM (active).
Take `NC1=NOC(=O)C1C1CCCCC1` (stereo unspecified): the “activity change, negative = inhibition” value is 2.75%.
Take `COc1ccc(CNc2ncnc3ccccc23)cc1`: the “activity change, negative = inhibition” value is 2.13%.
The same measure, in the same setting: in the case of `COc1ccc(CNC(=O)C2CCCC2)cc1` it was 0.576%.
In the case of `CN(O)C(=S)c1ccccc1`, the “activity change, negative = inhibition” value is -5.86%.
As for `NS(=O)(=O)c1cccnc1Nc1cccc(Cl)c1`, the “activity change, negative = inhibition” value was 5.06%.
Regarding `COC(=O)C1=CN(Cc2ccc(OC)c(OC)c2)C=C(C(=O)OC)C1c1cccs1`, the “activity change, negative = inhibition” value is -8.06%.
For the compound `O=c1nc(NO)ccn1C1CCCO1` (stereo unspecified), the “activity change, negative = inhibition” value was 3.28%.
With `Oc1ccc(/C=N/Nc2ccc(C(F)(F)F)cn2)cc1O`, the “activity change, negative = inhibition” value was -7.76%.
`COc1ccc(S(=O)(=O)N2CCc3ccccc32)cc1C(=O)Nc1cc(S(C)(=O)=O)ccc1Cl`: the “activity change, negative = inhibition” value is -10.3%.
For the compound `CCCCN(C(=O)CSCc1ccc(C)cc1)c1c(N)n(Cc2ccccc2)c(=O)[nH]c1=O`, the “activity change, negative = inhibition” value was -5.42%.
`O=C(NN=Cc1ccccc1)c1ccccc1`: the “activity change, negative = inhibition” value was -9.51%.
Consider `COc1ccc2c(c1)O/C(=C\c1ccccc1O)C2=O`, for which the “activity change, negative = inhibition” value is -5.64%.
As for `CN(Cc1ccccc1)CC(O)COc1ccc(CNCc2cc3ccccc3s2)cc1` (stereo unspecified), the Potency was 10 µM (active).
`CCCCCOc1ccc(CSC2=NCCN2)cc1[N+](=O)[O-]`: the Potency was 10 µM (active).
On to `CC(=O)Oc1ccc(OC(C)=O)c2c1C1C=CC2CC1`, for which the “activity change, negative = inhibition” value was -6.74%.
With `COc1ccc(-c2cn3cccnc3n2)cc1`, the “activity change, negative = inhibition” value was -8.17%.
For the compound `Oc1ccc(Br)cc1C=Nc1ccc2[nH]ncc2c1`, the “activity change, negative = inhibition” value is -8.16%.
With `Nc1ccc2c(c1)C(=Cc1cccnc1)c1ccccc1-2`, the “activity change, negative = inhibition” value was -4.54%.
With `COc1ccc(CC2c3cc(OC)c(OC)cc3CC[N+]2(C)CCC(=O)OCCCCCOC(=O)CC[N+]2(C)CCc3cc(OC)c(OC)cc3C2Cc2ccc(OC)c(OC)c2)cc1OC` (stereo unspecified), the Potency was 10 µM (active).
With `CCN(CC)S(=O)(=O)c1ccc(-c2cn3ccc(C)cc3n2)cc1`, the “activity change, negative = inhibition” value was -29.7%.
On the same count and under the same terms, the figure for `O=c1ccn([C@@H]2O[C@H](CNS(=O)(=O)c3cc4ccccc4s3)[C@@H](O)[C@H]2O)c(=O)[nH]1` is 5.53%.
In the case of `CCc1c(Nc2ccccc2C)nc(N)[nH]c1=O`, the “activity change, negative = inhibition” value was 0.701%.
Consider `C[C@H](O)[C@@H]1C(=O)N2CCc3ccc(N4CCOCC4)cc3[C@@H]2C[C@@H]1N(C)C(=O)C(C)(C)C`, for which the “activity change, negative = inhibition” value was 17.9%.
With `COc1ccc2c(c1)c(=Cc1ccc(N(C)C)cc1)c1cc(-c3ccccc3)[n+](C)n12`, the “activity change, negative = inhibition” value was -7.82%.
The same measure, in the same setting: the figure for `O=[N+]([O-])c1cc2ccccc2nc1-c1ccccc1` is -3.87%.
Turning to `CCOC(=O)c1c(C)[nH]c(C)c1S(=O)(=O)N(C)CC(=O)Nc1ccccc1C`, the “activity change, negative = inhibition” value is 15.1%.
`COc1ccc(CNc2nc(NCc3ccc(OC)cc3)c3ncn(C4CCCC4)c3n2)cc1`: the Potency was 1.41 µM (active).
`O=C1/C(=C\c2ccc([N+](=O)[O-])cc2)CS(=O)(=O)C/C1=C/c1ccc([N+](=O)[O-])cc1`: the “activity change, negative = inhibition” value was -3.6%.
Take `CCOC(=O)c1c(C)[nH]c2c1-c1ccccc1C(=O)C2=O`: the Potency was 5.62 µM (active).
On to `OCCCNc1nc(-c2ccccc2)c2cc(Cl)ccc2n1`, for which the “activity change, negative = inhibition” value was -2.2%.
Take `Cc1ccn2cc(C(=O)NC3CCN(Cc4ccccc4)CC3)nc2c1`: the “activity change, negative = inhibition” value was 4.62%.
On to `COc1ccc(/C=C/C(=O)OCC(=O)N2CCN(S(=O)(=O)c3ccc(C)cc3C)CC2)cc1OC`, for which the “activity change, negative = inhibition” value is -25.9%.
Same read-out and setting: in the case of `COc1cc(C(=O)CCc2ccc3c(c2)OCO3)cc(OC)c1OC` it was 1.46%; in that of `S=C(Nc1ccccc1)Nc1ccc2ccccc2c1`, 0.245%.
As to `COc1ccc2c(C(=O)c3ccc(C)cc3)n(CCC(N)=O)[n+]([O-])c2c1`, the “activity change, negative = inhibition” value was -0.295%.
Take `CCN(CC)S(=O)(=O)c1cccc(NC(=O)c2ccc(S(=O)(=O)N3CCCC3)cc2)c1`: the “activity change, negative = inhibition” value is 2.72%.
Regarding `CCN1CCN(CCNC(=O)c2ccc(/C=C3/Sc4ccccc4N(Cc4cccc(C)c4)C3=O)cc2)CC1`, the Potency is 6.31 µM (active).
Take `COc1ccc(-c2nnc(-c3ccc4ccccc4c3)o2)cc1`: the “activity change, negative = inhibition” value is 3.79%.
Regarding `COC(=O)C(C)Oc1ccc2c(c1)O/C(=C\c1cccc(Br)c1)C2=O` (stereo unspecified), the “activity change, negative = inhibition” value is 13.6%.
Still for that read-out and setting: in the case of `CCC1([N+](=O)[O-])COC(c2ccc(C(C)C)cc2)OC1` (stereo unspecified) it was -8.09%.
Still for that read-out and setting: the figure for `N#CC1=C(N)Oc2cc(N)ccc2C1c1ccccc1` (stereo unspecified) is -9.22%; for `OC(CNCc1ccc2c(c1)OCO2)COc1ccccc1` (stereo unspecified) it is 2.79%.
The same measure, in the same setting: the figure for `Cc1ccc(OCC(=O)OC(C)CN(C)Cc2ccccc2)cc1` (stereo unspecified) is -3.72%.
As to `Cc1ccc2c(c1)C1CN(C)CCC1N2S(=O)(=O)c1ccc(Oc2ccc([N+](=O)[O-])cc2)cc1` (stereo unspecified), the Potency was 8.91 µM (active).
Take `Cc1ccc(S(=O)(=O)n2oc(=O)c(C3CCCCC3)c2N)cc1`: the “activity change, negative = inhibition” value was -4.82%.
On to `CCc1ccc(OCC2c3cc(OC)c(OC)cc3CCN2C(C)=O)cc1` (stereo unspecified), for which the “activity change, negative = inhibition” value was 9.64%.
With `CCN1/C(=C\c2ccc3ccccc3[n+]2CC)Sc2cc(C)ccc21`, the Potency was 3.55 µM (active).
For the compound `Cc1nc2cc(NC(=O)Nc3cccc(F)c3)ccc2n1C`, the Potency was 3.98 µM (active).
In the case of `O=C(NNC(=O)c1ccccc1O)c1ccccc1O`, the “activity change, negative = inhibition” value is -13.1%.
